22 compounds from the supplement of paper PMC6089552 can be followed below.

Each structure is given as a SMILES string. The whole screen tested about 3,200 compounds, of which about 300 (9.4%) showed activity. The sample holds actives, similar compounds and a random draw of the others, so the mix is not that of the screen. Unmarked numbers belong to inactive results.

The test system of the test is A673/TR/shEF. Kind of test: cell viability (LOESS-normalised, relative to median of negative controls) (log2 ratio); higher = more viable cells (less compound effect), active = hit call of the paper (over 3 MAD below the median). To be noted: treatment time: 72 h. The method in brief: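 Doxycycline, present or absent from 24 h before compounds, was used to induce EWS-FLI1 shRNA knockdown in A673/TR/shEF Ewing sarcoma cells at 1,500 per well in 384-well plates. Cells then received library compounds at two or more concentrations, or DMSO controls, for three days. Viability was measured by CellTiter-Glo luminescence on an Envision reader, and per-plate LOESS correction, division by the negative-control median and log2 transformation followed.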

Setting [1] is: 0.25 µM, library screen: screen1, EWS-FLI1 expression: high (no doxycycline).
The mark [2] stands for this setting: 0.25 µM, library screen: screen1, EWS-FLI1 expression: low (doxycycline-induced shRNA knockdown).
[3] abbreviates: 2.5 µM, library screen: screen1, EWS-FLI1 expression: high (no doxycycline).
Where [4] appears, read: 2.5 µM, library screen: screen1, EWS-FLI1 expression: low (doxycycline-induced shRNA knockdown).
Where [5] appears, read: 0.25 µM, library screen: screen2, EWS-FLI1 expression: high (no doxycycline).
The mark [6] stands for this setting: 0.25 µM, library screen: screen2, EWS-FLI1 expression: low (doxycycline-induced shRNA knockdown).
The mark [7] stands for this setting: 2.5 µM, library screen: screen2, EWS-FLI1 expression: high (no doxycycline).
Where [8] appears, read: 2.5 µM, library screen: screen2, EWS-FLI1 expression: low (doxycycline-induced shRNA knockdown).

For `C=C(C)C(=O)/C(=C\C(=O)O)OC`, the “cell viability (log2)” value by setting is: under setting [1], 0.0761; under setting [2], 0.0593; under setting [3], 0.138; under setting [4], 0.0173.

Consider `COP(=O)(OC)OC(Br)C(Cl)(Cl)Br` (centres undefined), for which the “cell viability (log2)” value is 0.05 under setting [1], -0.000859 under setting [2], 0.0787 under setting [3] and 0.115 under setting [4].

`COc1cc(OC)c(OC)cc1C=O`: the “cell viability (log2)” value is, setting by setting: under setting [1], 0.0675; under setting [2], 0.0986; under setting [3], 0.037; under setting [4], 0.0609.

Regarding `CN[C@@H](C)[C@H](O)c1ccccc1`, the “cell viability (log2)” value runs as follows: under setting [1], 0.0728; under setting [2], 0.0797; under setting [5], 0.178; under setting [6], 0.073; under setting [3], 0.233; under setting [4], 0.0725. Further, the “cell viability (log2)” value was 0.0371 under setting [7] and 0.00703 under setting [8].

Take `O=C(O)c1cc[c]([Hg][Cl])cc1`: the “cell viability (log2)” value is 0.203 under setting [5], 0.0774 under setting [6], -0.0791 (active) under setting [7] and 0.0559 under setting [8].

Take `COc1ccc(C(=O)O)cc1OC`: the “cell viability (log2)” value by setting is: under setting [1], 0.0171; under setting [2], 0.0588; under setting [3], 0.137; under setting [4], -0.0498.

On to `NNCc1cccc(O)c1`, for which the “cell viability (log2)” value runs as follows: under setting [1], 0.103; under setting [2], 0.0544; under setting [5], 0.129; under setting [6], 0.00623; under setting [3], 0.142; under setting [4], 0.142. Moreover, the “cell viability (log2)” value is 0.151 under setting [7] and 0.0221 under setting [8].

Take `NC(Cc1cc(O)c(O)cc1O)C(=O)O` (centres undefined): the “cell viability (log2)” value was 0.0775 under setting [5], 0.133 under setting [6], 0.0832 under setting [7] and 0.2 under setting [8].

With `CC(=O)c1c(O)c(C)c(O)c(Cc2c(O)c3c(c(C(=O)/C=C/c4ccccc4)c2O)OC(C)(C)C=C3)c1O`, the “cell viability (log2)” value by setting is: (0.025 µM, library screen: screen1, EWS-FLI1 expression: high (no doxycycline)) 0.0285; (0.025 µM, library screen: screen1, EWS-FLI1 expression: low (doxycycline-induced shRNA knockdown)) 0.0263; under setting [1], 0.0889; under setting [2], 0.0306; under setting [5], 0.209; under setting [6], 0.109. Also, the “cell viability (log2)” value was 0.055 under setting [3]; -0.0112 under setting [4]; 0.118 under setting [7]; 0.156 under setting [8]; -0.306 (active) (25 µM, library screen: screen1, EWS-FLI1 expression: high (no doxycycline)); -0.0436 (25 µM, library screen: screen1, EWS-FLI1 expression: low (doxycycline-induced shRNA knockdown)).

Consider `CC(N)Cc1c[nH]c2ccc(O)cc12` (centres undefined), for which the “cell viability (log2)” value was 0.112 under setting [5], 0.067 under setting [6], 0.123 under setting [7] and 0.0164 under setting [8].

With `COc1ccc(C(c2ccc(OC)cc2)C(Cl)(Cl)Cl)cc1`, the “cell viability (log2)” value was 0.0772 under setting [1], 0.0568 under setting [2], 0.0994 under setting [3] and 0.0877 under setting [4].

Turning to `ClC1=C(Cl)[C@]2(Cl)[C@H]3[C@H]([C@@H]4C=C[C@H]3C4)[C@@]1(Cl)C2(Cl)Cl`, the “cell viability (log2)” value by setting is: under setting [1], 0.211; under setting [2], 0.0643; under setting [3], 0.0733; under setting [4], 0.136.

Turning to `CCN(CC)C(=O)N[C@@H]1C[C@@H]2c3cccc4[nH]cc(c34)C[C@H]2N(C)C1`, the “cell viability (log2)” value reads like this: under setting [5], 0.108; under setting [6], 0.0251; under setting [7], 0.215; under setting [8], -0.0279.

Regarding `CCCCSP(=O)(SCCCC)SCCCC`, the “cell viability (log2)” value reads like this: under setting [1], -0.12 (active); under setting [2], 0.121; under setting [3], 0.0791; under setting [4], 0.0846.

As to `CCCSP(=O)(OCC)SCCC`, the “cell viability (log2)” value reads like this: under setting [1], 0.112; under setting [2], 0.104; under setting [3], 0.0625; under setting [4], 0.0939.

Take `CC1=C[C@@H]2c3cccc4[nH]cc(c34)C[C@H]2N(C)C1`: the “cell viability (log2)” value is, setting by setting: under setting [5], 0.126; under setting [6], 0.0939; under setting [7], 0.18; under setting [8], 0.0817.

As for `CCOP(=S)(OCC)SCSCC`, the “cell viability (log2)” value is 0.102 under setting [1], -0.0178 under setting [2], 0.0726 under setting [3] and 0.115 under setting [4].

As to `NC1CC1c1ccccc1` (centres undefined), the “cell viability (log2)” value by setting is: under setting [1], 0.107; under setting [2], 0.128; under setting [3], 0.188; under setting [4], 0.0868.

As to `COc1ccc2c3c1O[C@H]1[C@@H](O)CCC4[C@@H](C2)N(C)CC[C@@]341` (some centres undefined), the “cell viability (log2)” value is 0.0725 under setting [1], 0.0483 under setting [2], 0.0123 under setting [3] and 0.128 under setting [4].

Regarding `C=CCN1CCC2(C)c3cc(O)ccc3CC1C2C` (centres undefined), the “cell viability (log2)” value reads like this: under setting [5], 0.143; under setting [6], 0.072; under setting [7], 0.0589; under setting [8], 0.0707.

As for `N#Cc1c(Cl)c(Cl)c(Cl)c(C#N)c1Cl`, the “cell viability (log2)” value under setting [1] is -0.0732, the “cell viability (log2)” value under setting [2] is 0.00425, the “cell viability (log2)” value under setting [3] was -0.219 (active) and the “cell viability (log2)” value under setting [4] was 0.063.

On to `N#Cc1c(Cl)cccc1Cl`, for which the “cell viability (log2)” value under setting [1] is 0.126, the “cell viability (log2)” value under setting [2] is 0.0183, the “cell viability (log2)” value under setting [3] is 0.084 and the “cell viability (log2)” value under setting [4] was 0.0798.
